The results in this text go back to PubChem BioAssay AID868 (SRMLSC, 2007).

In all, about 190,000 compounds went through this assay and about 3,500 (1.8%) were called active. The sample as a whole holds a higher share of actives than the screen did. Unmarked numbers belong to inactive results.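 How the source made its calls: active means inhibition above a set limit, 3 SD over mean compound inhibition (cut at about 8.4% in these data); inactive means the rest.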

The assay is described as follows: RAM signaling blockers in budding yeast – dse1pr::URA3 reporter, 5-FOA selection, primary screen (AID 868).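 Further: 0% = DMSO-only wells with no growth and 100% = 10 µM 1-NA-PP1 full growth; inhibition rescues growth on 5-FOA so higher OD means more RAM inhibition.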 As to conditions: S. cerevisiae dse1pr::URA3 reporter, 5-FOA growth OD615, 2 d; at 50 µM; active compounds read high; analog-sensitive cbk1-as2 kinase mutant strain.
Take `CCOC(=O)Cc1cc(=O)[nH]c(=O)[nH]1`: the inhibition is -0.76%.
Take `COc1ccc(-c2nnc(SCc3cccnc3)o2)cc1`: the inhibition was 0.36%.
On to `COC(=O)C1=C(C)N(C)C(=S)NC1c1cc(OC)ccc1OC` (configuration not stated), for which the inhibition was 0.25%.
As for `Cc1c(CN2CCCCC2)c(O)n(CCO)c(=O)c1C#N`, the figure is 1.68%.
Turning to `Cc1ccc(S(=O)(=O)NC(C(=O)N2CCOCCOCCOCCOCC2)c2ccccc2)cc1` (configuration not stated), the inhibition was 2%.
With `COc1ccc(-c2cc(C(F)(F)F)nc(SCCC(=O)NCc3ccco3)n2)cc1`, the inhibition is 8.41% (active).
`O=C(Cc1cccs1)N/N=C/c1ccc(OCc2ccccc2)cc1`: the inhibition is 10.5% (active).
`CNC(=O)c1[nH]cnc1C(=O)N[C@@H](CC(C)C)C(=O)OC(C)(C)C`: the inhibition is 0.13%.
Turning to `O=C(NN=C1CCC(=NNC(=O)c2cccnc2)CC1)c1cccnc1`, the inhibition is 1.46%.
In the case of `CCOc1ccc(CN(Cc2ccco2)S(=O)(=O)c2ccc(-n3cnnn3)c(OC)c2)cc1`, the inhibition is 6.13%.
As for `Cc1ccc(C(=O)NC(=S)NCc2cccnc2)cc1`, the figure is 5.38%; as for `Cc1cc2ccccc2n1CCC(=O)O`, -0.54%.
As to `CCOc1ccc(CN(Cc2ccco2)C(c2cccs2)c2nnnn2C(C)(C)C)cc1` (configuration not stated), the inhibition is 15.1% (active).
`C=CCN(c1ccc(C(=O)Nc2cc(C)cc(C)c2)cc1)S(C)(=O)=O`: the inhibition is 1.58%.
For `COc1ccc(NS(=O)(=O)c2ccc(NC(C)=O)cc2)cc1OC`, the inhibition is 1.03%.
In the case of `CCC(C)(C)NC(=O)CN(C(=O)CCC(=O)Nc1cc(C)ccn1)c1ccc2c(c1)OCCO2`, the inhibition is 1.5%.
As for `Cc1ccc2[nH]c(=O)c(CN(CC3COCCO3)C(=O)Nc3ccccc3C)cc2c1` (configuration not stated), the figure is 0.63%.
For `N#C/C(=C1\CCCN1)c1nc(-c2ccccc2)cs1`, the inhibition is 3.76%.
As to `Cn1c(=O)c(Sc2ccc(Cl)cc2)c(O)c2ccccc21`, the inhibition is 1.1%.
As to `O=C(COC(=O)/C(=C/c1cccs1)c1cccs1)NCc1ccccc1Cl`, the inhibition was 14% (active).
As for `O=C(/C=C/c1ccc(Cl)c([N+](=O)[O-])c1)c1cccnc1`, the figure is 1.34%; as for `Clc1ccc(CSc2nnc(/C=C/c3ccccc3)o2)c(Cl)c1`, 9.57% (active).
With `CCCNC(=O)c1c(Cl)cnn1-c1ccc(C)cc1`, the inhibition was -1.52%.
As for `Cc1ccc(-c2cc(C(=O)N/N=C/C=C/c3ccccc3)n[nH]2)o1`, the figure is 2.69%; as for `CCOc1cc(NC(=O)c2ccccn2)c(OCC)cc1NC(=O)c1ccc(OC)cc1`, 10.6% (active); as for `CCC(C)(C)n1nnnc1C(c1cccs1)N1CCN(Cc2ccccc2)CC1` (configuration not stated), 0.11%.
As for `COc1ccc(NC(=O)Cn2c(=O)n(Cc3ccco3)c(=O)c3ccccc32)cc1`, the figure is 2.68%.
